Experimental data as given in PubChem BioAssay (EPA / NIEHS).
The source made the active and inactive calls. Rule for the calls: active = hit-call score of the fitted dose curve at least 0.9, where 1 is the maximum; inactive = score below 0.9.

How the values were obtained:
[1] = ATG_CRE_CIS: Attagene CIS-FACTORIAL HepG2 Assay for human cAMP Responsive Element (CRE) binding protein 3 (AID 2282926); settings: HepG2 CRE cis-reporter, Attagene multiplexed mRNA; actives raise or lower the signal
Summary of the method: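 Endogenous CRE-binding activity in HepG2 is reported through a cis-regulated transfected reporter. Following a day of exposure, mRNA levels are determined by reverse transcription PCR and fluorescent fragment analysis; fits run in both directions versus DMSO.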

[2] = molecular target: CCAAT/enhancer-binding protein beta (Homo sapiens) (UniProt P17676); test: ATG_C_EBP_CIS: Attagene CIS-FACTORIAL HepG2 Assay for human CCAAT/Enhancer Binding Protein (C/EBP) beta (AID 2282927); settings: HepG2 Attagene cis-factorial transcription factor reporter; actives raise or lower the signal
Summary of the method: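 HepG2 transiently transfected with multiplexed reporter units under cis-regulatory promoters reporting endogenous C/EBPb activity. After 24 h exposure, reporter mRNA assayed by RT-PCR, fluorescent labelling, HpaI digestion and capillary electrophoresis; bidirectional fitting versus DMSO.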

[3] = ATG_CMV_CIS: Attagene CIS-FACTORIAL HepG2 Assay for human CMV (Internal Marker) (AID 2282928); settings: HepG2 CMV promoter reporter, transcription factor profiling; actives raise or lower the signal;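 note: endpoint acts as a background internal control marker rather than a target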
Summary of the method: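 CMV internal-marker background readout in transiently transfected HepG2 cells bearing cis-regulated reporter units. Reporter mRNA is measured 24 h after dosing by RT-PCR and capillary electrophoresis, with bidirectional fitting against DMSO.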

[4] = ATG_DR4_LXR_CIS: Attagene CIS-FACTORIAL HepG2 Assay for human Liver X Receptor (LXR), DR4 submotif (AID 2282929); settings: HepG2 Attagene DR4 cis-reporter, mRNA transcription; actives raise or lower the signal
Summary of the method: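 Total RNA from 24 h-treated, MRTU-transfected HepG2 cells underwent reverse transcription, PCR, fluorescent primer extension and restriction digestion before capillary electrophoresis. Both increases and decreases in reporter signal were fitted against DMSO.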

[5] = molecular target: Aryl hydrocarbon receptor (Homo sapiens) (UniProt P35869); test: ATG_Ahr_CIS: Attagene CIS-FACTORIAL HepG2 Assay for human Aryl Hydrocarbon Receptor (Ahr) (AID 2282930); settings: HepG2 AhR cis-factorial reporter transcription; actives raise or lower the signal
Summary of the method: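 HepG2 cells transiently transfected with cis-element-driven multiplexed reporter units; endogenous AhR activity read as reporter mRNA 24 h after dosing, via RT-PCR, 6-FAM labelling, HpaI digestion and capillary electrophoresis. Bidirectional fit relative to DMSO.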

[6] = ATG_AP_1_CIS: Attagene CIS-FACTORIAL HepG2 Assay for human Activator Protein 1 (AP-1) (AID 2282931); settings: HepG2 Attagene cis-factorial AP-1 reporter mRNA; actives raise or lower the signal
Summary of the method: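 HepG2, transient cis-reporter transfection; 24 h; readout RT-PCR/CE fluorescence; DMSO baseline, gain and loss fitted.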

[7] = ATG_AP_2_CIS: Attagene CIS-FACTORIAL HepG2 Assay for human Activator Protein 2 (AP-2) (AID 2282932); settings: HepG2 AP-2 cis-reporter, Attagene transcription factor profiling; actives raise or lower the signal
Summary of the method: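 HepG2 cells transiently transfected with cis-element reporter units and exposed for 24 h. Reporter mRNA measured by RT-PCR, FAM labelling, HpaI digestion and capillary electrophoresis. Changes in either direction fitted relative to DMSO.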

[8] = ATG_BRE_CIS: Attagene CIS-FACTORIAL HepG2 Assay for human Bone Morphogenetic Protein (BMP) Response Element (BRE) (AID 2282933); settings: HepG2 BMP response element reporter, Attagene transcription factor profiling; actives raise or lower the signal
Summary of the method: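 Endogenous transcription factor activity read in transiently transfected HepG2 cells after 24 h chemical exposure. Bidirectional curve fitting against DMSO; readout is reporter transcript level by RT-PCR with capillary electrophoresis of labelled products.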

[9] = molecular target: Retinoic acid receptor alpha (Homo sapiens) (UniProt P10276); test: ATG_DR5_RAR_CIS: Attagene CIS-FACTORIAL HepG2 Assay for human Retinoic Acid Receptor Alpha (RARE), DR5 submotif (AID 2282934); settings: HepG2 Attagene cis-factorial RARE DR5 reporter, mRNA; actives raise or lower the signal
Summary of the method: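 HepG2 cells transiently transfected with multiplexed reporter units; DR5 cis-element drives reporter through endogenous transcription factors. After 24 h dosing, reporter mRNA quantified by RT-PCR, fluorescent labeling, HpaI digestion and capillary electrophoresis; bidirectional fitting versus DMSO.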

[10] = molecular target: Transcription factor E2F1 (Homo sapiens) (UniProt Q01094); test: ATG_E2F_CIS: Attagene CIS-FACTORIAL HepG2 Assay for human E2F Transcription Factor 1 (AID 2282935); settings: HepG2 Attagene cis-reporter, E2F reporter RNA transcripts; actives raise or lower the signal
Summary of the method: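 Endogenous E2F1 activity read through cis-promoter reporter units transfected into HepG2. After 24 h compound treatment, reporter mRNA measured by RT-PCR, HpaI digestion and capillary electrophoresis. Bidirectional fit versus DMSO.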

[11] = ATG_E_Box_CIS: Attagene CIS-FACTORIAL HepG2 Assay for human Enhancer Box (E-box) (AID 2282936); settings: HepG2 E-box cis-reporter transcription, actives raise or lower the signal
Summary of the method: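 HepG2 cells transiently transfected with multiplexed cis-element reporter units, dosed 24 h; reporter mRNA quantified by RT-PCR, 6-FAM labelling, HpaI digestion and capillary electrophoresis. E-box (USF1) signal fitted bidirectionally vs DMSO.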

[12] = ATG_M_61_CIS: Attagene CIS-FACTORIAL HepG2 Assay for M61 Transcription Factor (Internal Marker) (AID 2282937); settings: HepG2 Attagene CIS-FACTORIAL M61 internal marker reporter; actives raise or lower the signal
Summary of the method: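 Transfect HepG2 with MRTUs; dose 24 h; isolate RNA; reverse-transcribe with DNase I treatment; PCR-amplify, FAM-label and cut with HpaI for 2 h at 37 C; resolve by CE. Bidirectional fitting against DMSO.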

[13] = ATG_EGR_CIS: Attagene CIS-FACTORIAL HepG2 Assay for human Early Growth Response 1 (EGR1) (AID 2282938); settings: HepG2 Attagene CIS-FACTORIAL EGR reporter mRNA; actives raise or lower the signal
Summary of the method: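 After a 24 h treatment of transiently transfected HepG2 cells, total RNA was reverse-transcribed and reporter sequences PCR-amplified, labelled and run on capillary electrophoresis. Reporters sit under cis-regulatory promoters sensing endogenous factors.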

[14] = ATG_M_19_CIS: Attagene CIS-FACTORIAL HepG2 Assay for M19 Transcription Factor (Internal Marker) (AID 2282939); settings: HepG2 Attagene CIS-FACTORIAL M19 internal marker reporter; actives raise or lower the signal
Summary of the method: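 Internal marker readout, fitted in both directions against DMSO, from HepG2 cells carrying transfected cis-element reporter constructs; RT-PCR and capillary electrophoresis of reporter mRNA after 24 h exposure.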

[15] = ATG_ERE_CIS: Attagene CIS-FACTORIAL HepG2 Assay for Estrogen Response Element (ERE) (AID 2282940); settings: HepG2 ERE cis-reporter, Attagene RNA transcript; actives raise or lower the signal
Summary of the method: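 After 24 h compound treatment, RNA from transfected HepG2 cells was reverse-transcribed, reporter cDNA PCR-amplified, FAM-labelled, HpaI-cut and resolved by capillary electrophoresis. ERE-driven cis reporter transcripts reflect endogenous factors; gain or loss scored against DMSO.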

[16] = ATG_Ets_CIS: Attagene CIS-FACTORIAL HepG2 Assay for human Erythroblast Transformation Specific (ETS) (AID 2282941); settings: HepG2 ETS cis-reporter transcription, actives raise or lower the signal
Summary of the method: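 HepG2 cells transfected with multiple cis-regulated reporter units measuring endogenous ETS-driven transcription, 24 h after dosing. Reporter mRNA quantified by RT-PCR with capillary electrophoresis; bidirectional fit relative to DMSO.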

[17] = molecular target: Hepatocyte nuclear factor 3-beta (Homo sapiens) (UniProt Q9Y261); test: ATG_FoxA2_CIS: Attagene CIS-FACTORIAL HepG2 Assay for human Forkhead box A2 (FOXA2) (AID 2282942); settings: HepG2 cis-reporter transcription factor activity, 24 h; actives raise or lower the signal
Summary of the method: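 24 h dosing of HepG2 bearing cis-reporter constructs; mRNA readout by RT-PCR/CE fluorescence; bidirectional fit, DMSO baseline.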

[18] = ATG_FoxO_CIS: Attagene CIS-FACTORIAL HepG2 Assay for human Forkhead box O (FoxO) (AID 2282943); settings: HepG2 Attagene cis-reporter, FoxO element, mRNA; actives raise or lower the signal
Summary of the method: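 HepG2 cells transiently transfected with cis-element-driven reporter units report endogenous FoxO activity. After 24 h chemical exposure, reporter mRNA quantified by RT-PCR, fluorescent labeling, HpaI digestion and capillary electrophoresis; bidirectional fit versus DMSO.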

[19] = ATG_GATA_CIS: Attagene CIS-FACTORIAL HepG2 Assay for human GATA Binding Protein (AID 2282944); settings: HepG2 GATA cis-element reporter, Attagene multiplex mRNA; actives raise or lower the signal
Summary of the method: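 Reporter transcripts from a GATA cis-regulated unit, among multiplexed reporters in transfected HepG2 cells, were measured by RT-PCR with capillary electrophoresis after 24 h dosing. Induction or loss scored relative to DMSO.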

[20] = ATG_GLI_CIS: Attagene CIS-FACTORIAL HepG2 Assay for human Zinc Finger Protein GLI1 (AID 2282945); settings: HepG2, Attagene cis-factorial reporter mRNA, GLI element; actives raise or lower the signal
Summary of the method: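 Transiently transfected HepG2 cells report endogenous transcription factor activity via cis-element-driven reporter units. After 24 h compound exposure, reporter mRNA was measured by RT-PCR with capillary electrophoresis; bidirectional fitting against DMSO baseline.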

Measured: AC50

Chain of Transcription factor E2F1 (Homo sapiens) (Q01094 whole entry, looked up): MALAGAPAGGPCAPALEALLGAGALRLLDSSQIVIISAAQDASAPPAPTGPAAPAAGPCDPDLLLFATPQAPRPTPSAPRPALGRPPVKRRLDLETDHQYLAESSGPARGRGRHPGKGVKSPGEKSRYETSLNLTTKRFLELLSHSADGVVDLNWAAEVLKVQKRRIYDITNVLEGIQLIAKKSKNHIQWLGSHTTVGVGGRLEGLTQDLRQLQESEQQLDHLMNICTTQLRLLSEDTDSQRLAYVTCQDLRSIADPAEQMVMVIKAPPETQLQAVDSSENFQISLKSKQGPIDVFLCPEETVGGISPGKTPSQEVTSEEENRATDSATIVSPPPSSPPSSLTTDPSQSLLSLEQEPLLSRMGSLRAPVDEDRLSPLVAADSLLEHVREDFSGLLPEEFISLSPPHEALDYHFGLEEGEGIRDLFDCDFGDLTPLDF
Chain of Aryl hydrocarbon receptor (Homo sapiens) (P35869 whole entry, looked up): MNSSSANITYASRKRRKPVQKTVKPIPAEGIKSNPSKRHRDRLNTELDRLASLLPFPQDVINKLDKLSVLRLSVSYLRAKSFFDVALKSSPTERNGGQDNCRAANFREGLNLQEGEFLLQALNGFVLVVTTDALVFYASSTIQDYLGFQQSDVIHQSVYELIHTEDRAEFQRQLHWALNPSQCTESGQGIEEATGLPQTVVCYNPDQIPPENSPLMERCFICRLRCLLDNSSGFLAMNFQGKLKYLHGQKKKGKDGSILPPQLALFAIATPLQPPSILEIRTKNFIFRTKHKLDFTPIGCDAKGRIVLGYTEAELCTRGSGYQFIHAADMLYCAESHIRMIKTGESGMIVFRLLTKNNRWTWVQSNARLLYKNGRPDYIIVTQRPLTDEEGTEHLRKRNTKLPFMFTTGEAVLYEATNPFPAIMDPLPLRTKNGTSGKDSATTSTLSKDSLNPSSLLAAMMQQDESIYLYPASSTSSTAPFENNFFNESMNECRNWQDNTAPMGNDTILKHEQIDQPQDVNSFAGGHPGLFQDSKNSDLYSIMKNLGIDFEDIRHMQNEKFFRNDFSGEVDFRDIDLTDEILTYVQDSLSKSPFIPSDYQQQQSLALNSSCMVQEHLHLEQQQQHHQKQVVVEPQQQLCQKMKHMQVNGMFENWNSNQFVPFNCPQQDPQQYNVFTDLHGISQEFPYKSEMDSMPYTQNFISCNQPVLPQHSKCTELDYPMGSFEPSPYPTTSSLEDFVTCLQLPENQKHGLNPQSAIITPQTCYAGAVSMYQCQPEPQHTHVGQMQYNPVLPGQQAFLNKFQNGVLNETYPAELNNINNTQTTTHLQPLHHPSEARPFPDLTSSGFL
Chain of Hepatocyte nuclear factor 3-beta (Homo sapiens) (Q9Y261 whole entry, looked up): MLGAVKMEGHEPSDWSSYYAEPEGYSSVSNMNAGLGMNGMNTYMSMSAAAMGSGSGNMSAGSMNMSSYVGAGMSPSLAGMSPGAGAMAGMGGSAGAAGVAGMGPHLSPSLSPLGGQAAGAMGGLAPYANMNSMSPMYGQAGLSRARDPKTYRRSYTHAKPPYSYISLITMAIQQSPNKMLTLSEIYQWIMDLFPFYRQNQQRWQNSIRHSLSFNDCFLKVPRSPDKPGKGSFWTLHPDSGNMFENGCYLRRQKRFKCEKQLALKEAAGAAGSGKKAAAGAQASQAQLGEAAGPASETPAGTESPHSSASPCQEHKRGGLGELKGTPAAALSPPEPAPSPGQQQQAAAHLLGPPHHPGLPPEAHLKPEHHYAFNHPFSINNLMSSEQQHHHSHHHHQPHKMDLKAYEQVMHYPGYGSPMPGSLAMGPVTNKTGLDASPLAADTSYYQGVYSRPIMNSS
Chain of CCAAT/enhancer-binding protein beta (Homo sapiens) (P17676 whole entry, looked up): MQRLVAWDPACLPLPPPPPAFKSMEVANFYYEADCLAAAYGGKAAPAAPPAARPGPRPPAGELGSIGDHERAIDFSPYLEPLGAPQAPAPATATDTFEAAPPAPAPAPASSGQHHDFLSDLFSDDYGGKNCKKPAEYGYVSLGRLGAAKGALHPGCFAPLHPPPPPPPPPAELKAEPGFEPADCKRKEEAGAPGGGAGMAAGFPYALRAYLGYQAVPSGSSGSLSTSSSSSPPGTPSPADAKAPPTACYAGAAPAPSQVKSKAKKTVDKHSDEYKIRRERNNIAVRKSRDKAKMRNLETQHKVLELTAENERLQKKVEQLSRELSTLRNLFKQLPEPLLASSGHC
Chain of Retinoic acid receptor alpha (Homo sapiens) (P10276 whole entry, looked up): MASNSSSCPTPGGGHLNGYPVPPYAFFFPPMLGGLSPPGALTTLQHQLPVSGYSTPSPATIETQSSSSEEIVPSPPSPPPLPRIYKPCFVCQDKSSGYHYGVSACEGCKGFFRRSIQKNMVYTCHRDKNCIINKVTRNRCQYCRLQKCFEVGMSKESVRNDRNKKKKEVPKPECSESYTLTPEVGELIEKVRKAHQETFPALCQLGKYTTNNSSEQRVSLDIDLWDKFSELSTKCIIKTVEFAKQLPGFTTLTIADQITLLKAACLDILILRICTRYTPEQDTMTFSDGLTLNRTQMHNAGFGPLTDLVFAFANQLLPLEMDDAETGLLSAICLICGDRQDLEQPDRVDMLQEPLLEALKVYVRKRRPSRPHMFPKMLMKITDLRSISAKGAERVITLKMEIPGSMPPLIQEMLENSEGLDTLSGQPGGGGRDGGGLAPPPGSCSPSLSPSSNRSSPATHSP

Cc1cccc(N(C)C(=S)Oc2ccc3ccccc3c2)c1
active: [15] 25.3 µM
inactive: all other assays above

CC(CC=O)CCCC(C)(C)O (centres undefined)
inactive: all assays above

CCN(CCO)c1cccc(C)c1
active: [5] 55 µM
inactive: all other assays above

O=S1(=O)OC(c2ccc(O)cc2)(c2ccc(O)cc2)c2ccccc21
active: [5] 34.9 µM | [15] 53.4 µM
not listed: [11] | [12] | [16]
inactive: all other assays above

CC/C=C\CCOC(=O)CCCCC
not listed: [7]
inactive: all other assays above

C=C(C)[C@H]1CC=C(C)CC1
not listed: [9]
inactive: all other assays above

CC=CC(=O)N(CC)c1ccccc1C
not listed: [9]
inactive: all other assays above
